The record followed here is PubChem BioAssay AID1508600 (Functional Genomics Laboratory (NCATS/FGL), 2020).

The whole screen tested about 53,000 sequences, of which about 3,700 (7%) were called active. The full list was thinned out, with actives kept by preference. A number with no mark means an inactive call.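 Rule for the calls: active = gene knockdowns whose robust z-score for IL-1 alpha signal is at least 2 or at most -2, so actives lie on both sides; inactive = the rest.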

This experiment in a line: Components of the Cytosolic LPS Sensing Pathway: Gene Identification via Genome-wide siRNA Screen.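 Note: robust z of the log signal after scaling to non-targeting control siRNA wells of the plate.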 The note with it: RAW264.7 macrophages, IL-1a HTRF, actives lie on both sides, screened at 100 nM (by protocol), cells primed 5 h with Pam3CSK4 first. In outline: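 Using IL-1a HTRF as read-out, the screen measured release from RAW264.7 cells after 48h siRNA knockdown (100 nM), 5 h Pam3CSK4 priming and 24 h cytosolic LipidA. Values were expressed relative to negative-control wells as robust z-scores.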
With GCAUAUAAGAGAAGUGCCUTT against Parl, the z-score was 0.298.
Regarding GGACAACCAAGGAAGAAACTT against Fam205c, the z-score was 0.816.
With “GGUGAGUAUAUUCAAGUUATT against Ndor1” the figure was 4.36 (active); with GGAUUUGUAAGACUAAUCUTT against Xdh, 0.00453; with GCUAGUUUCCGUCGCUUUGTT against Cpeb4, 0.555.
As for GGGCAUGUGGAUGACUGAUTT against Gnptg, the z-score was 2.04 (active).
GGCUUUAAUGAAAUUAUGGTT against Asap2: the z-score is 1.4.
Take AGACUGGGUUGUGAAGAUATT against 4930563M21Rik: the z-score is -1.68.
With GCGAUUUGUGGUUCUCAUATT against Rnf103, the z-score is -0.559.
Regarding AUGUCAGCGGCCCUAGAUGTT against Adam34l, the z-score is -2.09 (active).
In the case of GGACCAAAAUCUAGAAUACTT against Zfp629, the z-score is -0.898.
As for CCGACUGUUAAAGUGGUGUTT against Arih1, the z-score is 0.608.
In the case of GCGUGGUUUCUGAAUACAUTT against Nt5e, the z-score is 6.67 (active).
With GGUGUCAGCUUACCAUUCATT against Triap1 the figure was -0.329; with GGGUUGAUUAAAGUUUAACTT against Gsx2, 1.4; with GGAGAAAAGUACCAAGAUGTT against Ifi27l2b, -1.15.
With CGGAUGAGGUUUCUUUUAUTT against Phkb the figure was 0.415; with GGCUACAGCAAGAAGACUUTT against Ctsw, 3.08 (active).
As to GGACCCAUCGAAACCUCUATT against Pirb, the z-score is -0.0759.
GGACUUCUAGAGAACUUGUTT against 2900092C05Rik: the z-score is -1.7.
As to CGAUGAGACCAACAUCUUUTT against Gpr162, the z-score is 0.476.
Take GAUACCAAGCUAAAAGAUCTT against Ear10: the z-score is 0.0579.
With GGGUCCAGUAUCCAUCAAATT against Sf3a1 the figure was -2.7 (active); with GCUUUAGAACAGAGGGUUATT against Scd4, 0.989; with GCCAGACACUUAAUCCCGUTT against Unc13d, 0.147.
Regarding GGUAGAAGAGUCUGAUCAUTT against Sfrp1, the z-score was -0.0589.
With GGACCAGCUUUUCAACAUUTT against F8 the figure was 0.141; with GGAAAUACAGAACACAAGCTT against Plekhm3, 2.04 (active).
In the case of GGAACAUUGACCAGAUAGUTT against Ankrd44, the z-score was -1.44.
As to CGAAGUGAGAAUUGAAUUUTT against Zp2, the z-score was 1.51.
On to GCUCGUUCGCCUAGAAUUGTT against Mycbp, for which the z-score was 0.529.
As to GGGUUUUAUCAGCUAAAAATT against Plppr4, the z-score was 2.29 (active).
For the sequence CCUGAUGUAACUAUAAACATT against Adam32, the z-score was -0.107.
Turning to CGACUUCGCCUUAUGAGAUTT against Tst, the z-score was -1.19.
With CCUACAGAGGUGCCAUUGUTT against Naa60, the z-score was -0.244.
With GCCAUGUUUAAGCAAUUGUTT against Vsx1 the figure was -0.575; with GGAAAGGCUCAAUGAGAGCTT against Nipa2, -3.3 (active).
For GGUGUUAAGUCACAAAAUGTT against Meis2, the z-score was 1.59.
With GGCAUUCCCAGUCGUAAAGTT against Kctd3, the z-score was -1.1.
As to GCGGAAUUUGGUUUCUAUUTT against Etv2, the z-score was -0.432.
Take GCGGGUAUGAUGGUACCUUTT against Pomt2: the z-score is 1.39.
GGGAAAACAGGUACGACUGTT against Odf1: the z-score is -0.743.
With “CCUUUCAGACCAGUUCAUUTT against Ppp1r17” the figure was 0.193; with GGGUGUAUUACCUCUCUCUTT against Pygl, 2.12 (active); with CAGAUCCAUCUCUUAAUGGTT against Olfr204, 0.383.
Take CCCUAGAAGAAUCAAGCUCTT against Prune2: the z-score is -1.35.
Consider UCUUACACUUCGUGUUCCATT against Gpr6, for which the z-score is 3.12 (active).
For the sequence CCACCAUGACUGCAAAUGUTT against Olfr1469, the z-score was -0.817.
Take CCUGGUGCCUUUAUCUACCTT against Ctxn1: the z-score is 0.907.
As to GGUUAUCGCAUUUGGUGGUTT against Olfr1511, the z-score is 0.104.
With GGGCACAGACAUGUUUGAGTT against Padi3 the figure was -1.35; with GGAAAUAUAUCUGAAAGGGTT against Sphkap, 0.514; with GGAUCUAGAACAGAAAAUGTT against Stat3, -1.55.
For the sequence GGAGUAUGAAUUUGUGACUTT against Arhgdig, the z-score is -0.526.
With GGGAAUGGAGGUCCAGAUUTT against Spatc1l the figure was -2.33 (active); with GCCUCCUGAAUGAUGACAUTT against Klk1b24, -0.97.
Turning to GGGACUUUGAUUUUGAGAGTT against Ppp1r3f, the z-score was -1.58.
In the case of CCAAUAACAGGAUUGAGAATT against Tnfrsf8, the z-score is -0.528.
On to CCUACUGUCUAAGAAUACATT against Olfr1138, for which the z-score was -1.65.
Take GCGAGAAAUUACCACCUUCTT against Klhl8: the z-score is -0.516.
Turning to “GGAAAUAAUUCACUCACCATT against Eya1”, the z-score is -2.99 (active).
With GGAUGUCUCGGCAUAGUUCTT against Lpar1 the figure was -0.64.
As to GGAUACGAUCCAGUGUGCCTT against Lyzl4, the z-score is 1.04.
With GGAAGCUGUCUUCAAGUCCTT against Phf7, the z-score is -1.3.
For CCAAGUAGAUAGGAAUUAUTT against Eps8, the z-score was 2.
Consider GGAGACAGUGGUAUUUUGATT against Birc5, for which the z-score was 0.468.
Turning to GCAGUGUAAUGUGGCCUACTT against Rorc, the z-score was 0.682.
GGUGCUGUUGAAUUGUGGGTT against Wdr77: the z-score is -0.366.
